“And” between values parts separate entries of the source, which are not always exact repeats. Identical values can stand only once. A number with no mark means an inactive call. Results filed as inconclusive are left out. Where a call stands in place of a potency, no number is given. The source made the active and inactive calls. Unless noted, the call rests on the fitted dose curve; in most records, active means well fitted curve in the direction sought with a large enough effect; inconclusive means small, poorly fitted or top-dose-only effect, or another doubt; inactive means no such curve, though single readings can be large; an effect the other way counts as inactive or inconclusive.
system: not listed separately; assay: qHTS for Activators of Parkin Expression: LOPAC Validation Assay (FLuc Reporter) (AID 720573; further: potency means the concentration at half of the fitted maximal effect); details: Cell line, PRKN promoter firefly luciferase reporter; series mostly up to 46.1 µM
Method in brief: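 Neuronal cell line stably carrying FLuc/NLuc coincidence reporter under Parkin promoter; cells plated 24 h, then compounds added in 7-point dose response for 24 h at 37 C. FLuc luminescence read; normalized to DMSO and positive control (100%).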

Structure (SMILES) | Potency
C=CC(C)=C[C@@]1(C)SC(=O)C(C)=C1O | inactive
O=C1C(SCCO)=C(SCCO)C(=O)c2ccccc21 | inactive
Cn1cc(C2=C(c3ccc(Cl)cc3Cl)C(=O)NC2=O)c2ccccc21 | inactive
O=C1/C(=C/c2ccsc2)CC/C1=C\c1cccs1 | 18.4 µM (active)
Cc1ccccc1CNc1ncnc2c1ncn2C1OC(CO)C(O)C1O (centres undefined) | inactive
Nc1nc(Cl)nc2c1ncn2[C@@H]1O[C@H](CO)[C@@H](O)[C@H]1O | inactive
CO/S(=N\S(=O)(=O)c1ccc(Cl)cc1)c1ccc([N+](=O)[O-])cc1 (centres undefined) | inactive
N#C/C(=C\c1ccc(O)c(O)c1)C(=O)c1ccc(O)c(O)c1 | inactive
CCN1/C(=C/C(C)=O)Sc2ccc(OC)cc21 | inactive

system: not listed separately; assay: qHTS assay for small molecule agonists of the antioxidant response element (ARE) signaling pathway measured by Nrf2-dependant transcriptional activity - cell viability counter screen (AID 720653; active means well fitted curve in the direction sought with a large enough effect in the repeat runs; an effect the other way counts as inactive or inconclusive); details: ARE-bla HepG2 viability, CellTiter-Glo ATP luminescence, 16 h; max response: stronger effect = lower value
Method in brief: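 Cytotoxicity counter screen: intracellular ATP quantified by CellTiter-Glo luminescence in the same ARE-bla HepG2 plates, after 16 h compound exposure and a 2 h beta-lactamase substrate step.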

Structure (SMILES) | max response
N=C1N=C(N)c2cc3ccccc3cc21 | -12.6%
Nc1ccc(O)c([N+](=O)[O-])c1 | -1.19% and -1.35%
Nc1ccc(O)c(C(=O)O)c1 | -2.51% and -1.43%

target: T1, Hexokinase-4 (Homo sapiens) + Glucokinase regulatory protein (Homo sapiens) (UniProt P35557+Q14397); assay: qHTS assay for inhibitors of recombinant human GCK-GKRP interaction: Diaphorase-coupled assay (AID 743205); details: G6PDH/diaphorase resorufin fluorescence; series mostly up to 57.5 µM
T1 sequence (P35557 whole entry, looked up): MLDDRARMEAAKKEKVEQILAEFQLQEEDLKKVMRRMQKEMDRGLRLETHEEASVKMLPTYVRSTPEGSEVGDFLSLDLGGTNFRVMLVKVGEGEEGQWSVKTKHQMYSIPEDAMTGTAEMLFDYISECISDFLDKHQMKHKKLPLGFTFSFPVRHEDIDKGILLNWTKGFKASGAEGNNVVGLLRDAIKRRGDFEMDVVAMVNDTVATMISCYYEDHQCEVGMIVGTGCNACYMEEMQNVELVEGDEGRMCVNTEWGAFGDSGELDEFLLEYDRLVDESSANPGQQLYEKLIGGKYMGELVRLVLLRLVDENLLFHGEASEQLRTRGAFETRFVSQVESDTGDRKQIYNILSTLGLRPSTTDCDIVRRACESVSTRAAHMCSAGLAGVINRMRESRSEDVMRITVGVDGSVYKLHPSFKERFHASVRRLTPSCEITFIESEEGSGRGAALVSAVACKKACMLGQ
T1 sequence (Q14397 whole entry, looked up): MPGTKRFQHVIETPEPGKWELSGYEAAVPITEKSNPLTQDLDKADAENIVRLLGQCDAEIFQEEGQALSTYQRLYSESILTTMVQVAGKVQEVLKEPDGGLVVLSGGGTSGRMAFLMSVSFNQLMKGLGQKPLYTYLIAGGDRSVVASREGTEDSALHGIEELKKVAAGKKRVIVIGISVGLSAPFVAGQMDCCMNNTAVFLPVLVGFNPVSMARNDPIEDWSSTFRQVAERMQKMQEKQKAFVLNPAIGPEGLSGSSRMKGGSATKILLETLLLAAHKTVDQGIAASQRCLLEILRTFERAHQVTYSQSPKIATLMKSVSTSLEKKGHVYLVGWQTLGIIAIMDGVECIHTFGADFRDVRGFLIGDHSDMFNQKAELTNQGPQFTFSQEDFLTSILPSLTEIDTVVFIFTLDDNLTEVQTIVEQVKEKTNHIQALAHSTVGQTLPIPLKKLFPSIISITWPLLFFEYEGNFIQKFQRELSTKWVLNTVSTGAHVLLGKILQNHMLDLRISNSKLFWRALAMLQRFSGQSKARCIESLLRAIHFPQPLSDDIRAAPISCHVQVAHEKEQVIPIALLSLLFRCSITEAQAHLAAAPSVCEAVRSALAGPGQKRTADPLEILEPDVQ
Method in brief: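 GST-GCK (10 nM) with FLAG-GKRP (10 nM), 5 mM glucose and 0.4 mM ATP in pH 7.6 Hepes; compounds preincubated 20 min with substrate. G6PDH/diaphorase coupling converts resazurin to resorufin, read kinetically (ex 525/em 590 nm) for 30 min.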

Structure (SMILES) | outcome
O=C1O/C(=C/Br)CCC1c1cccc2ccccc12 (centres undefined) | inactive
C=CC(C)=C[C@@]1(C)SC(=O)C(C)=C1O | inactive
N.N.N.N.N.N.N.N.N.N.N.N.N.N.O.O.[Ru+4].[Ru+5].[Ru+5] | inactive
CNC(=O)[C@H]1O[C@@H](n2cnc3c(NCc4ccc(N)cc4)ncnc32)[C@H](O)[C@@H]1O | inactive
C=CC(=O)c1ccc(CCCCCC)cc1 | inactive
O=C1C(SCCO)=C(SCCO)C(=O)c2ccccc21 | inactive
Cn1cc(C2=C(c3ccc(Cl)cc3Cl)C(=O)NC2=O)c2ccccc21 | inactive
O=C1/C(=C/c2ccsc2)CC/C1=C\c1cccs1 | inactive
Cc1ccccc1CNc1ncnc2c1ncn2C1OC(CO)C(O)C1O (centres undefined) | inactive
Nc1nc(Cl)nc2c1ncn2[C@@H]1O[C@H](CO)[C@@H](O)[C@H]1O | inactive
CO/S(=N\S(=O)(=O)c1ccc(Cl)cc1)c1ccc([N+](=O)[O-])cc1 (centres undefined) | inactive
N#C/C(=C\c1ccc(O)c(O)c1)C(=O)c1ccc(O)c(O)c1 | inactive
CN(C)c1ccc(/C=C2\C(=O)Nc3ccccc32)cc1 | inactive
O=c1[nH]c2cc(Cl)c(Cl)cc2[nH]c1=O | inactive
CCCCCCCCCCCCCCCC(=O)NCC(COP(=O)([O-])OCC[N+](C)(C)C)OCC (centres undefined) | inactive
CCN1/C(=C/C(C)=O)Sc2ccc(OC)cc21 | inactive

target: T1, Hexokinase-4 (Homo sapiens) + Glucokinase regulatory protein (Homo sapiens); assay: qHTS assay for inhibitors of recombinant human GCK-GKRP interaction: ADP-Glo assay (AID 743206); details: ADP-Glo luminescence, 60 min; series mostly up to 76.9 µM
Method in brief: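 Pin-transferred compounds meet a 15 nM GST-GCK/15 nM FLAG-GKRP/2 uM S6P mix (dispense concentrations). ATP is then added to 0.4 mM final with 5 mM glucose, and the reaction runs 60 min at room temperature. ADP is quantified luminescently.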

Structure (SMILES) | Potency
O=C1O/C(=C/Br)CCC1c1cccc2ccccc12 (centres undefined) | inactive
C=CC(C)=C[C@@]1(C)SC(=O)C(C)=C1O | inactive
N.N.N.N.N.N.N.N.N.N.N.N.N.N.O.O.[Ru+4].[Ru+5].[Ru+5] | inactive
CNC(=O)[C@H]1O[C@@H](n2cnc3c(NCc4ccc(N)cc4)ncnc32)[C@H](O)[C@@H]1O | inactive
C=CC(=O)c1ccc(CCCCCC)cc1 | inactive
O=C1C(SCCO)=C(SCCO)C(=O)c2ccccc21 | inactive
Cn1cc(C2=C(c3ccc(Cl)cc3Cl)C(=O)NC2=O)c2ccccc21 | inactive
O=C1/C(=C/c2ccsc2)CC/C1=C\c1cccs1 | inactive
Cc1ccccc1CNc1ncnc2c1ncn2C1OC(CO)C(O)C1O (centres undefined) | inactive
Nc1nc(Cl)nc2c1ncn2[C@@H]1O[C@H](CO)[C@@H](O)[C@H]1O | inactive
CO/S(=N\S(=O)(=O)c1ccc(Cl)cc1)c1ccc([N+](=O)[O-])cc1 (centres undefined) | inactive
N#C/C(=C\c1ccc(O)c(O)c1)C(=O)c1ccc(O)c(O)c1 | inactive
CN(C)c1ccc(/C=C2\C(=O)Nc3ccccc32)cc1 | inactive
O=c1[nH]c2cc(Cl)c(Cl)cc2[nH]c1=O | inactive
CCCCCCCCCCCCCCCC(=O)NCC(COP(=O)([O-])OCC[N+](C)(C)C)OCC (centres undefined) | inactive
CCN1/C(=C/C(C)=O)Sc2ccc(OC)cc21 | inactive

target: T1, Hexokinase-4 (Homo sapiens) + Glucokinase regulatory protein (Homo sapiens); assay: qHTS assay for inhibitors of recombinant human GCK-GKRP interaction: HTRF assay (AID 743207); details: recombinant GCK-GKRP HTRF binding, 60 min, with sorbitol-6-phosphate; series mostly up to 57.5 µM
Method in brief: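 GST-GCK and FLAG-GKRP (5 nM each) were combined with 2 uM S6P in pH 7.1 Hepes/MgCl2/KCl/DTT buffer, then compound and anti-FLAG XL665/anti-GST K antibodies were added. After 60 min at room temperature, HTRF 665/615 nm emission was read.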

Structure (SMILES) | Potency
CNC(=O)[C@H]1O[C@@H](n2cnc3c(NCc4ccc(N)cc4)ncnc32)[C@H](O)[C@@H]1O | inactive
C=CC(=O)c1ccc(CCCCCC)cc1 | inactive
O=C1/C(=C/c2ccsc2)CC/C1=C\c1cccs1 | inactive
Cc1ccccc1CNc1ncnc2c1ncn2C1OC(CO)C(O)C1O (centres undefined) | inactive
Nc1nc(Cl)nc2c1ncn2[C@@H]1O[C@H](CO)[C@@H](O)[C@H]1O | inactive
CO/S(=N\S(=O)(=O)c1ccc(Cl)cc1)c1ccc([N+](=O)[O-])cc1 (centres undefined) | inactive
N#C/C(=C\c1ccc(O)c(O)c1)C(=O)c1ccc(O)c(O)c1 | inactive
CN(C)c1ccc(/C=C2\C(=O)Nc3ccccc32)cc1 | inactive
O=c1[nH]c2cc(Cl)c(Cl)cc2[nH]c1=O | inactive
CCCCCCCCCCCCCCCC(=O)NCC(COP(=O)([O-])OCC[N+](C)(C)C)OCC (centres undefined) | inactive
CCN1/C(=C/C(C)=O)Sc2ccc(OC)cc21 | inactive

system: not listed separately; assay: qHTS Assay for Identifying Gametocytocidal Compounds (AID 743244); further: potency means the concentration at half of the fitted maximal effect;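 on max response: actives lower the fluorescent signal which means gametocytes are killed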; details: P. falciparum 3D7 stage III-V gametocytes, alamarBlue, 72 h; max response: stronger effect = lower value
Method in brief: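 Stage III-V P. falciparum 3D7 gametocytes, 20,000 per well, were exposed to compounds for 72 h at 37C, 5% CO2. AlamarBlue was then added for 24 h and viability was read as fluorescence at Ex 525/Em 598 nm.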

Structure (SMILES) | max response | Potency
COC(=O)[C@H]1[C@H]2C[C@@H]3c4[nH]c5cc(OC)ccc5c4CCN3C[C@H]2C[C@@H](OC(=O)/C=C/c2cc(OC)c(OC)c(OC)c2)[C@@H]1OC | -0.068% | –
COC(=O)C1=C(C)NC(C)=C(C(=O)OCC(C)C)C1c1ccccc1[N+](=O)[O-] (centres undefined) | 0.875% | –
O=C1O/C(=C/Br)CCC1c1cccc2ccccc12 (centres undefined) | 7.23% | –
C=CC(C)=C[C@@]1(C)SC(=O)C(C)=C1O | 15.5% | –
N.N.N.N.N.N.N.N.N.N.N.N.N.N.O.O.[Ru+4].[Ru+5].[Ru+5] | – | 0.935 µM (active)
CNC(=O)[C@H]1O[C@@H](n2cnc3c(NCc4ccc(N)cc4)ncnc32)[C@H](O)[C@@H]1O | 6.14% | –
C=CC(=O)c1ccc(CCCCCC)cc1 | 6.31% | –
CC1(C)C[C@@H]1C(=O)N/C(=C\CCCCSC[C@H](N)C(=O)O)C(=O)O | 3.26% and 5.48% | –
C=C(Nc1ccc(OCC)cc1)Nc1ccc(OCC)cc1 | 14.6% and 14.3% | –
CCCCC[C@H](O)/C=C/[C@@H]1[C@@H](C/C=C\CCCC(=O)O)[C@@H](O)C[C@H]1O | -4.72% and 7.02% | –
CCCCCC[C@@H](O)C/C=C\CCCCCCCC(=O)O | 10.3% and -5.91% and 3.41% | –
O=C1C(SCCO)=C(SCCO)C(=O)c2ccccc21 | – | 1.41 µM (active)
CC(C(=O)O)c1ccc2c(c1)[nH]c1ccc(Cl)cc12 (centres undefined) | 3.15% | –
CN(C)CCn1nnnc1SCC1=C(C(=O)O)N2C(=O)[C@@H](NC(=O)Cc3csc(N)n3)[C@H]2SC1 | 19.2% | –
Cn1cc(C2=C(c3ccc(Cl)cc3Cl)C(=O)NC2=O)c2ccccc21 | 6.65% | –
CN1[C@@H]2CC[C@H]1CC(OC(c1ccccc1)c1ccccc1)C2 (some centres undefined) | -0.265% and -8.62% | –
CC1(C)S[C@@H]2[C@H](NC(=O)[C@H](NC(=O)N3CCN(S(C)(=O)=O)C3=O)c3ccccc3)C(=O)N2[C@H]1C(=O)O | 9.5% | –

Structure (SMILES) | max response | Potency
O=C1/C(=C/c2ccsc2)CC/C1=C\c1cccs1 | 30.3% | –
Cc1ccccc1CNc1ncnc2c1ncn2C1OC(CO)C(O)C1O (centres undefined) | 21.1% | –
CN1CCN(c2cc3c(nn2)Oc2ccccc2N3C)CC1 | -7.02% | –
C=CCN1C(=O)C(CC(C)C)NC1=S (centres undefined) | 24.3% and -10.7% | –
Nc1nc(Cl)nc2c1ncn2[C@@H]1O[C@H](CO)[C@@H](O)[C@H]1O | 6.66% | –
CO/S(=N\S(=O)(=O)c1ccc(Cl)cc1)c1ccc([N+](=O)[O-])cc1 (centres undefined) | 19.6% | –
CC[C@H]1OC(=O)[C@H](C)C(=O)[C@H](C)[C@@H](O[C@@H]2O[C@H](C)C[C@H](N(C)C)[C@H]2O)[C@](C)(OC)C[C@@H](C)C(=O)[C@H](C)[C@H]2N(CCCCn3cnc(-c4cccnc4)c3)C(=O)O[C@]12C | -5.82% and 15.9% | –
CC1(C)[C@@H](O)CC[C@]2(C)[C@H]3C(=O)C=C4[C@@H]5C[C@@](C)(C(=O)O)CC[C@]5(C)CC[C@@]4(C)[C@]3(C)CC[C@@H]12 | 6.32% and -6.89% | –
Nc1ccc(O)c([N+](=O)[O-])c1 | -7.22% | –
COc1cc(/C=C/C(=O)N2CCN(CC(=O)N3CCCC3)CC2)cc(OC)c1OC | -1.2% | –
N#C/C(=C\c1ccc(O)c(O)c1)C(=O)c1ccc(O)c(O)c1 | 10.5% | –
CC(C(=O)O)c1ccc(C(=O)c2ccccc2)s1 (centres undefined) | -0.0039% | –
Cc1cc(O)c2ccccc2c1O | – | 15.8 µM (active)
CC[C@H]1OC(=O)[C@H](C)[C@@H](O[C@H]2C[C@@](C)(OC)[C@@H](O)[C@H](C)O2)[C@H](C)[C@@H](O[C@@H]2O[C@H](C)C[C@H](N(C)C)[C@H]2O)[C@](C)(O)C[C@@H](C)C(=O)[C@H](C)[C@@H](O)[C@]1(C)O | 1.77% and 0.604% | –
CCCCCCCCCCCCCCCC(=O)NCC(COP(=O)([O-])OCC[N+](C)(C)C)OCC (centres undefined) | 1.33% | –
Nc1ccc(O)c(C(=O)O)c1 | 11.4% | –
CCN1/C(=C/C(C)=O)Sc2ccc(OC)cc21 | 22.2% | –

Reference: PubChem BioAssay (NCATS)
